Each structure is given as a SMILES string. Among all 69,000 compounds or so, about 950 (1.4%) showed an effect of 50% or more. The entries come from a sample that favours strong results as a whole.

The experiment deals with Mycobacterium tuberculosis. As to the kind of experiment: Cornell M. t heat shock assay. Note: in the data most compounds retested in dose-response had high values. It is filed as functional, organism-based. More on the design: dose or concentration left out as unconfirmed.
Regarding `Cc1ccc(CN2CCn3cc(CN4CCN(C)CC4)nc3C2)cc1.O=C(O)C(F)(F)F.O=C(O)C(F)(F)F.O=C(O)C(F)(F)F`, the “Percent Effect” value was -4.711%.
The value for `Br.Cc1cc(C)c(N(CC(O)CNCc2ccccc2)S(C)(=O)=O)c(C)c1` (stereo not given) was 3.921%; that for `Cc1nc(CN2C(=O)COC3(CCN(C)CC3)C2C)cs1.O=C(O)C(F)(F)F` (stereo not given) was -6.14%.
With `O=C(CCN1CCCN(c2nccs2)CC1)Nc1ccccc1` the figure was -8.927%.
With `Cn1ccnc1CNc1c(F)cccc1-n1cccn1` the figure was 55.71%; with `N#CCCN(Cc1ccco1)C(=O)c1ccc(OCC2CC2)cc1`, 14.1%.
`O=C(CC1CC1)N[C@@H]1CN(Cc2ccoc2)C[C@@H]2CCCO[C@@H]21`: the “Percent Effect” value is reported as -3.487%.
As to `c1cnc(N2CCCC(c3cncc(-n4ccnc4)n3)C2)nc1` (stereo not given), the “Percent Effect” value is recorded as -40.48%.
The value for `Cc1cc(F)ccc1-c1ccccc1CC1CNCCNC1=O.Cl` (stereo not given) was 10.68%; that for `CCc1cnc(N2Cc3cnc(C(C)(C)C)nc3C2)nc1` was 15.36%.
Turning to `Cc1nc(CN2C(=O)CCC23CCN(Cc2cccn2C)CC3)cs1.O=C(O)C(F)(F)F.O=C(O)C(F)(F)F`, the “Percent Effect” value is -21.2%.
The value for `O=C(COc1ccccc1)N1C[C@@H]2COC[C@]2(COc2cccnc2)C1.O=C(O)C(F)(F)F` was 12.4%.
In the case of `c1ccc2c(c1)CN(c1ncnc3sc4c(c13)CCNC4)CCO2`, the “Percent Effect” value is 1.883%.
As for `CCn1c(CN(C)C)nnc1C1CCN(c2ccnc(C)c2)CC1`, the “Percent Effect” value is given as 105.5%.
The value for `CC(C)c1nn(C)cc1CNCc1ccnc(N(C)C)c1.Cl` was -35.39%; that for `CN(Cc1c(F)cccc1Cl)C(=O)Cn1cnc(C#N)n1` was -1.386%.
Regarding `COc1nccnc1N1C[C@@H]2CC[C@H](C1)N(CC=C(C)C)C2=O`, the “Percent Effect” value is given as -19.62%.
The value for `Cc1noc(C)c1CN1CCO[C@H]2CN(Cc3nccn3C)C[C@H]21.O=C(O)C(F)(F)F.O=C(O)C(F)(F)F` was -6.105%; that for `Cl.NC(=O)COc1ccc(CNCc2cc(F)cc(F)c2)cc1` was -21.98%; that for `O=C(O)C(F)(F)F.O=C(O)C(F)(F)F.c1ccc(N2CCC3(COCCN(c4ncccn4)C3)C2)nc1` (stereo not given) was 3.163%.
Take `O=S(=O)(CCN1CCOC(Cn2cccn2)C1)C(F)(F)F` (stereo not given): the “Percent Effect” value was determined as 103.2%.
As for `COc1ccc(-c2cnc3c(c2)CN(C2CC2)C(=O)CCN3)cc1`, the “Percent Effect” value is 36.55%.
With `Cc1oncc1C(=O)N[C@@H]1CN(Cc2ccco2)C[C@@H]2CCCO[C@@H]21.O=C(O)C(F)(F)F`, the “Percent Effect” value was found to be 4.265%.
For `CN(Cc1cc2n(n1)CCNC2)Cc1n[nH]c2c1CCCCC2`, the “Percent Effect” value is reported as -10.71%.
For `O=C(O)C(F)(F)F.O=C(O)C(F)(F)F.O=C1CC(c2ccncc2)C2(CCN(CC3CC3)CC2)N1` (stereo not given), the “Percent Effect” value is -16.85%.
For the compound `CN1CC(=O)N(c2cccc(F)c2)CC12CCN(S(C)(=O)=O)C2.O=C(O)C(F)(F)F` (stereo not given), the “Percent Effect” value is -1.241%.
With `COCCN1CCO[C@H]2CN(Cc3cccc(C)n3)C[C@H]21.O=C(O)C(F)(F)F.O=C(O)C(F)(F)F` the figure was -1.731%.
Regarding `Cc1cccc(C2CCCN2Cc2nc(N)nc(N(C)C)n2)c1C` (stereo not given), the “Percent Effect” value is 47.4%.
With `c1ccc(CCN2CCCC2c2cccc(Nc3nccs3)n2)cc1` (stereo not given) the figure was 104.9%.
Consider `Fc1ccc2[nH]c(C3CCCN3CCc3ccccn3)nc2c1` (stereo not given), for which the “Percent Effect” value is listed as 61.35%.
The value for `CN(C)C(=O)CO[C@@H]1CC[C@H]2[C@H]1OCCN2c1ncc(F)cn1.O=C(O)C(F)(F)F` was 7.03%; that for `CN(C)c1nc(N)nc(CN2CCCC2c2ccsc2)n1` (stereo not given) was 64.16%.
For `Br.O=C(CN(C1=NCCCC1)c1ccccc1)c1ccccc1`, the “Percent Effect” value is given as -38.94%.
With `Cc1cccc(C2CCCCCN2Cc2cn(C)nc2C)c1` (stereo not given) the figure was 5.626%; with `CCCC(O)CN1CCC(=O)N(C)Cc2cc(F)ccc21` (stereo not given), 66.32%.
With `Cc1cnn(CC2CN(Cc3nccn3CC(F)(F)F)CCO2)c1` (stereo not given) the figure was -15.97%; with `O=C(O)C(F)(F)F.O=C(O)C(F)(F)F.O=C(c1ccc(F)cc1)N1CCN2C[C@H](OCc3ccccn3)C[C@H]2C1`, 3.711%; with `O=C(O)C(F)(F)F.O=c1cc(CNS(=O)(=O)C2CC2)nc2n1CCCN(CC1CC1)C2`, 21.63%.
The value for `CN(C)c1ccc(NC(=O)NCC2CCOC2)cn1` (stereo not given) was 74.68%.
In the case of `Cc1ccc(CC(=O)N2CC[C@@H]3CN(CCN(C)C)CCO[C@@H]3C2)cc1.O=C(O)C(F)(F)F.O=C(O)C(F)(F)F`, the “Percent Effect” value is -3.479%.
With `COc1ccc(CNc2c(C)nn(C(C)C)c2C)cc1OC.Cl` the figure was 12.96%; with `CCc1ccc(CN(C)Cc2nc(COc3ccccc3)no2)nc1`, 62.03%.
The value for `CC(C)c1cc(NCC(O)c2ccc(F)cc2)n2nccc2n1` (stereo not given) was 13.68%; that for `NC[C@H]1CC[C@H](C(NC(=O)c2ccccc2)c2ccccn2)CC1` (stereo not given in full) was 15.73%.
Turning to `CC(C1CCN(Cc2ccc(N(C)C)nc2)CC1)N1CCOCC1` (stereo not given), the “Percent Effect” value is -22.49%.
Turning to `CS(=O)(=O)NCc1cn2c(n1)CN(Cc1cccnc1)CC2.O=C(O)C(F)(F)F.O=C(O)C(F)(F)F`, the “Percent Effect” value is recorded as 42.6%.
The value for `Cc1ccc(CN2CCC3(CC2)C(c2ccccc2)CC(=O)N3C)o1.O=C(O)C(F)(F)F` (stereo not given) was 26.84%.
The value for `CCCNC(=O)CCC(=O)N1CCC(c2noc3cc(F)ccc23)CC1` was 9.612%; that for `Cn1nccc1NC(=O)CN1CCc2sccc2C1` was -34.76%.
Take `COc1cccc(-c2nc(CNCCn3cccn3)cs2)c1`: the “Percent Effect” value was 90.69%.
For the compound `COc1ccc(CN2C[C@@H](OCc3ccccn3)[C@H]3COC[C@H]32)cc1.O=C(O)C(F)(F)F.O=C(O)C(F)(F)F`, the “Percent Effect” value is given as -14.6%.
Consider `Cc1cnn(CC2CCCN2CC(=O)Nc2cc(C(C)(C)C)no2)c1` (stereo not given), for which the “Percent Effect” value was determined as 73.93%.
Take `Cc1cc(N(C)Cc2cc(C)on2)n2nc(C)c(C)c2n1`: the “Percent Effect” value was found to be 82.43%.
The value for `CC(=O)N1[C@H](CN(C)C)C[C@@H]2CN(C(=O)c3cnc(C)cn3)CC[C@@H]21.O=C(O)C(F)(F)F` was -17.11%.
The value for `Cc1sc(NC(=O)CN(C)CCOc2cccc(F)c2)c(C)c1C` was 3.214%.
With `CCn1ncnc1CN(C/C=C/c1ccccc1)CCOC` the figure was -13.31%; with `CN(C)C(=O)N1C[C@@H]2CC[C@H](C1)N(Cc1nnc(-c3ccccc3)o1)C2`, 16.99%.
Take `CC1CCN(CCCNC(=O)NC(C)c2nncn2C)CC1` (stereo not given): the “Percent Effect” value is 68.75%.
The value for `CC(Cn1cccn1)NCc1nc(-c2ccccc2Cl)no1` (stereo not given) was 1.662%; that for `Cc1cc(N[C@H]2CCCN(Cc3ccccc3)C2)n2nc(C)cc2n1` was 37.52%.

The values above are taken from ChEMBL document CHEMBL3988442, “University of Dundee, Small-Polar-MMV Screening Library” (2021).
